{
  "source": "the OligoGym collection",
  "data": [
    {"target": "PHF23", "test": "pooled miR-30 sensor sort-seq; sequence = guide strand", "conditions": "shRNA", "values": [
      {"sequence": "TTCAGAGTCTGTATCACTGGGG", "sensor-assay potency score (higher = more potent)": 0.423},
      {"sequence": "TTCTCTTGGATGACTTTGCTTT", "sensor-assay potency score (higher = more potent)": -0.308},
      {"sequence": "TTCTTGCTCTTCTTGATTCGAG", "sensor-assay potency score (higher = more potent)": -0.558}
    ]},
    {"target": "PHF8", "test": "pooled miR-30 sensor sort-seq; sequence = guide strand", "conditions": "shRNA", "values": [
      {"sequence": "TTCCAAACTAATGACATTGAGG", "sensor-assay potency score (higher = more potent)": -0.716},
      {"sequence": "AACACTTGTAGCACTTGTCCAC", "sensor-assay potency score (higher = more potent)": -0.0267},
      {"sequence": "TTTGCTATCTTGGTTCGCCGAG", "sensor-assay potency score (higher = more potent)": -0.492},
      {"sequence": "TTCTGCTTGAACGATGACCTGT", "sensor-assay potency score (higher = more potent)": 0.147},
      {"sequence": "TTTCACAAAATCACCAAGCTTC", "sensor-assay potency score (higher = more potent)": 0.0269},
      {"sequence": "TCACACTCGATCATGAAGCGGG", "sensor-assay potency score (higher = more potent)": 0.234},
      {"sequence": "TTGGATAAACTCTTCACCCTTT", "sensor-assay potency score (higher = more potent)": 0.593},
      {"sequence": "TTTGTCAGAACCAACATAGTGT", "sensor-assay potency score (higher = more potent)": 0.088},
      {"sequence": "TTGAGCTGCATCTCGATGTTAA", "sensor-assay potency score (higher = more potent)": -0.768},
      {"sequence": "TTCAACACCAACACAACTGCCA", "sensor-assay potency score (higher = more potent)": 0.225},
      {"sequence": "TTGCTTTCTGGAAAGAGCCTGT", "sensor-assay potency score (higher = more potent)": -0.163},
      {"sequence": "TTGCTATCTTGGTTCGCCGAGA", "sensor-assay potency score (higher = more potent)": -0.723}
    ]}
  ]
}
